These results are taken from paper PMC7862700, “An all-to-all approach to the identification of sequence-specific readers for epigenetic DNA modifications on cytosine”.

Assay in all cases: DAPPL (digital affinity profiling via proximity ligation, sequencing); 10 mM Tris-HCl pH 7.5, 50 mM NaCl, 1 mM DTT, 4% glycerol, room temperature, 30 min; GST-TFs on glutathione beads, 16-mer random dsDNA library, 0.1% formaldehyde crosslink after washing; high values mean tight binding
Details in all cases: protein: recombinant; tags: N-terminal GST; dsDNA, one strand shown

Experiment [1] concerns the target T1, FLI1 (Homo sapiens, UniProt Q01543 1-452).
T1 sequence: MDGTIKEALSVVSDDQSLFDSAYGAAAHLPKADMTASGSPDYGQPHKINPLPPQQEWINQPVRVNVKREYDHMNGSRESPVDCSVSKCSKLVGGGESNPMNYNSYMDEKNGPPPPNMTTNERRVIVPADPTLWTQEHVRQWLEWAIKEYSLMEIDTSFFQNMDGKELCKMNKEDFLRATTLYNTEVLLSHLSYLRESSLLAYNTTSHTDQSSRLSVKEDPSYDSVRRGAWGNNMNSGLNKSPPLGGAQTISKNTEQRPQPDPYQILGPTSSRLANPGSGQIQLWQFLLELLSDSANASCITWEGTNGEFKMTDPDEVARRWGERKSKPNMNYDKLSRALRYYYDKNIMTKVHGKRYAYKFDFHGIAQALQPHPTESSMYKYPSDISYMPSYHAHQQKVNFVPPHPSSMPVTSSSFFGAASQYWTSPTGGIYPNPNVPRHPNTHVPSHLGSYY
In short, it runs like this: (§1)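 After expression in yeast as GST fusions, human transcription factors were bound to glutathione beads, DNA-barcoded and mixed with a tag-only sample. The pools were incubated with 200 nmole of a 16-mer random double-stranded DNA library in Tris/NaCl/DTT/glycerol buffer (30 min, room temperature), washed and crosslinked with 0.1% formaldehyde. Proximity ligation with BsaI/T4 ligase ran for 1 h at 37 °C, before PCR amplification and sequencing on an Illumina NextSeq500. Binding signal is a hexamer's read frequency for a factor divided by its frequency for the tag-only sample.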

In experiment [2] the target is T2, ELK1 (Homo sapiens, UniProt P19419 1-428).
T2 sequence: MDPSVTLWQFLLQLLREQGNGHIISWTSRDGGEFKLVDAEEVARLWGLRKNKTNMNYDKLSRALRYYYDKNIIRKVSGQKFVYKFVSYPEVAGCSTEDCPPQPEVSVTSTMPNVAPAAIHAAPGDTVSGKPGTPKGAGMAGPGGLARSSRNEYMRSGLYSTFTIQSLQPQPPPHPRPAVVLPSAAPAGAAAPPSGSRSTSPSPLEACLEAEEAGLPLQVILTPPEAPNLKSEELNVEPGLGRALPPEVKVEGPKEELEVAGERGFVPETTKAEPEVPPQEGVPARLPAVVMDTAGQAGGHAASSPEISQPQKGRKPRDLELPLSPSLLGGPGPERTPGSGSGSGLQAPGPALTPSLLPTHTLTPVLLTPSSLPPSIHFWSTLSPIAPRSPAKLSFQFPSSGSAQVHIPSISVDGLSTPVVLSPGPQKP
The method, boiled down: as §1

In experiment [3] the target is T3, GABPA (Homo sapiens, UniProt Q06546 1-454).
T3 sequence: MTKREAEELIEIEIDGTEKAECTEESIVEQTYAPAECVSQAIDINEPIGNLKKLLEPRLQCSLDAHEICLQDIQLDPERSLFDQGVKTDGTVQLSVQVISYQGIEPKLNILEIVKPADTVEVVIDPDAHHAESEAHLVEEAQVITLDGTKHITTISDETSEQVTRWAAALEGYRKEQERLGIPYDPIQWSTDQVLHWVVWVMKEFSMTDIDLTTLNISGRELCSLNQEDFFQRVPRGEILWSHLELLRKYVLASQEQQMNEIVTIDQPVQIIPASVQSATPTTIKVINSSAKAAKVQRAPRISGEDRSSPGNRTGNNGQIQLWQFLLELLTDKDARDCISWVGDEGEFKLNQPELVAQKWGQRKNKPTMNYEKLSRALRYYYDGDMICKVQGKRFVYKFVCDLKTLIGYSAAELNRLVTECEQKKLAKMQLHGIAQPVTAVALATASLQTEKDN
In short, it runs like this:
as §1

For experiment [4], the target named is T4, ERG (Homo sapiens, UniProt P11308 1-479).
T4 sequence: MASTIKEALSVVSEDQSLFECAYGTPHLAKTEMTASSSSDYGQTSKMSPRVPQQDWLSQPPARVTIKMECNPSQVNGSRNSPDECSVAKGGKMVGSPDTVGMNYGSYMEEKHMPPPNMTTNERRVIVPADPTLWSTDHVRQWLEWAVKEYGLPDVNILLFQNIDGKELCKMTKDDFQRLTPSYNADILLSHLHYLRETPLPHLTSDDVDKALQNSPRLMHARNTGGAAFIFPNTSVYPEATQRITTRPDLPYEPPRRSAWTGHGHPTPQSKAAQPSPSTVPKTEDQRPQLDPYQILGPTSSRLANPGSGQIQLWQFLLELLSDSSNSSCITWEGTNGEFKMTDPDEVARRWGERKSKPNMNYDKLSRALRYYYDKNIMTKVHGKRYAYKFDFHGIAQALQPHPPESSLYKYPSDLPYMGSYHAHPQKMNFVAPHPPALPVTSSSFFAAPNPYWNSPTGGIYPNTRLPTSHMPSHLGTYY
In short, it runs like this:
as §1

Experiment [5] concerns the target ELF1 (Homo sapiens, UniProt P32519 1-619). The method, boiled down: as §1
Experiment [6] concerns the target T5, EHF (Homo sapiens, UniProt Q9NZC4 1-300).
T5 sequence: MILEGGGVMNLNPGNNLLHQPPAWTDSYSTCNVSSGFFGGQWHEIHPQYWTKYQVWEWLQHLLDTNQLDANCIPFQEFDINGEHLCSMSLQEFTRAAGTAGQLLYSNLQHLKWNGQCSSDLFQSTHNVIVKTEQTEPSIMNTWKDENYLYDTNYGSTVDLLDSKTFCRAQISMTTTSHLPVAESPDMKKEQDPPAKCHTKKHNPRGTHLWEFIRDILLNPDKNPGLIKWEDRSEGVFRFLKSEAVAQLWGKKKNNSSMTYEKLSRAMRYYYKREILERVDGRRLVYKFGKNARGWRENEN
The method, boiled down: as §1

The target of experiment [7] is SPI1 (Homo sapiens, UniProt P17947 1-270). The method, boiled down: as §1
In experiment [8] the target is SPIB (Homo sapiens, UniProt Q01892 1-262). The method, boiled down:
as §1

For experiment [9], the target named is T6, ELK3 (Homo sapiens, UniProt P41970 1-407).
T6 sequence: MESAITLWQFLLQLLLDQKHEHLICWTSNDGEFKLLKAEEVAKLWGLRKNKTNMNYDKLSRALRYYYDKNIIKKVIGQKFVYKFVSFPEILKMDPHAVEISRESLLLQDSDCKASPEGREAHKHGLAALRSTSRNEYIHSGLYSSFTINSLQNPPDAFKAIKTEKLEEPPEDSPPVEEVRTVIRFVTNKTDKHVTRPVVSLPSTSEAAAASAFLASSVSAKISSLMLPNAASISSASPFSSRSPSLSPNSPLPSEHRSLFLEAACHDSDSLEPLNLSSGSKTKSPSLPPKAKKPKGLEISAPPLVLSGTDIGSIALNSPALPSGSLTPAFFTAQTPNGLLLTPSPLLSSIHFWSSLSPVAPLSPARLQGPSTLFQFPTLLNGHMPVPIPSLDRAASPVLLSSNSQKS
The method, boiled down: as §1

The target of experiment [10] is T7, FEV (Homo sapiens, UniProt Q99581 1-238).
T7 sequence: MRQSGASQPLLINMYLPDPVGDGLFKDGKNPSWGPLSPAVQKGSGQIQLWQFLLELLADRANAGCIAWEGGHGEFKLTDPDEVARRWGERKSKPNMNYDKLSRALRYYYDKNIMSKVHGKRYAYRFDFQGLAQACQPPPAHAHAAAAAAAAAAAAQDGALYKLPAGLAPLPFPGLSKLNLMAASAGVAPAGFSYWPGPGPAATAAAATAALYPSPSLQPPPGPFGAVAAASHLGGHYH
The method, boiled down: as §1

Experiment [11] deals with ETV5 (Homo sapiens, UniProt P41161 1-510). In short, it runs like this: as §1
In experiment [12] the target is T8, SPIC (Homo sapiens, UniProt Q8N5J4 1-248).
T8 sequence: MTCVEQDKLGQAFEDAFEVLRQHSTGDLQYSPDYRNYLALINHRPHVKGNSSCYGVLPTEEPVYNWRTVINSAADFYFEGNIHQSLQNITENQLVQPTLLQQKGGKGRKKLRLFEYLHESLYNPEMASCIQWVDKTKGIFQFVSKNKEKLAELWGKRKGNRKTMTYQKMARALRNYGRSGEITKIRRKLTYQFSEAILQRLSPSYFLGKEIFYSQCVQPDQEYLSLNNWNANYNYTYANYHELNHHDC
The method, boiled down:
as §1

Experiment [13] addresses ELF4 (Homo sapiens, UniProt Q99607 1-663). In short, it runs like this:
as §1

For experiment [14], the target named is T9, ERF (Homo sapiens, UniProt P50548 1-548).
T9 sequence: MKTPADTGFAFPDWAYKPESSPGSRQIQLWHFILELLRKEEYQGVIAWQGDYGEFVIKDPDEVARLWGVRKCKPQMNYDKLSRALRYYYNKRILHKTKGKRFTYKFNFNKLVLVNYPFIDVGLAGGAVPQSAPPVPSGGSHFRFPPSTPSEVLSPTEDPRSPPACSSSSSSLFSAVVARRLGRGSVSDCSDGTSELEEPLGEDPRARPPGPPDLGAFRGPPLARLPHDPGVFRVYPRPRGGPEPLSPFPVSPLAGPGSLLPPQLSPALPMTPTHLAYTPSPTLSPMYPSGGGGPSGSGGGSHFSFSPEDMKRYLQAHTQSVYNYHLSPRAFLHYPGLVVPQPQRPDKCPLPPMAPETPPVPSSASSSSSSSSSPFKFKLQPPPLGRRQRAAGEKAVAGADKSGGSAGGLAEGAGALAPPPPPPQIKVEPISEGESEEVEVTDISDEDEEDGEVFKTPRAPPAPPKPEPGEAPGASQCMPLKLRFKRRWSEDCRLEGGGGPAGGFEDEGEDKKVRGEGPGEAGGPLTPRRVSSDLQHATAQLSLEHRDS
The method, boiled down: as §1

The target of experiment [15] is T10, ETV3L (Homo sapiens, UniProt Q6ZN32 1-361).
T10 sequence: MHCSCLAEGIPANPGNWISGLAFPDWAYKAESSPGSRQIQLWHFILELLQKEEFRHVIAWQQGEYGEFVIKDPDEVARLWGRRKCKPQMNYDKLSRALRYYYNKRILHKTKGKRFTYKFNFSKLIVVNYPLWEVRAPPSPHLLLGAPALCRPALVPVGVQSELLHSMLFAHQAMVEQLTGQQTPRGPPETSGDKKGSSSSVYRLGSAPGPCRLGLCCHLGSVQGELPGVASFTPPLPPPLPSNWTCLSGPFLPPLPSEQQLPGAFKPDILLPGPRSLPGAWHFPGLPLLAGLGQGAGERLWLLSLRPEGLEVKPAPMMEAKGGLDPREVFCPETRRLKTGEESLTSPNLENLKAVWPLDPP
In short, it runs like this: as §1

In experiment [16] the target is T11, ETS2 (Homo sapiens, UniProt P15036 1-469).
T11 sequence: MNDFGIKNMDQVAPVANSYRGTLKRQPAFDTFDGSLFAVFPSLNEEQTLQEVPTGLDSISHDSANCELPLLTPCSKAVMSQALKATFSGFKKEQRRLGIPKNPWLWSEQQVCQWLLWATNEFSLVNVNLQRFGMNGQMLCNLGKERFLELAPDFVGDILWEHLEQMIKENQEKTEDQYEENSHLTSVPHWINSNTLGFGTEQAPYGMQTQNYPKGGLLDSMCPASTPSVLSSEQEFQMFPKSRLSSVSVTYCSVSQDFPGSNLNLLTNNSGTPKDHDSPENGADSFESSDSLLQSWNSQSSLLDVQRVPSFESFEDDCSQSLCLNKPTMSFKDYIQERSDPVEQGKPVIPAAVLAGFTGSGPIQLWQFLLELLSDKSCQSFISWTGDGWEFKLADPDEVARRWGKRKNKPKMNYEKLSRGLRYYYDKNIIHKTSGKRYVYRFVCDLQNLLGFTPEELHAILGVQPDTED
In short, it runs like this: as §1

The target of experiment [17] is T12, ELF5 (Homo sapiens, UniProt Q9UKW6-2 1-255).
T12 sequence: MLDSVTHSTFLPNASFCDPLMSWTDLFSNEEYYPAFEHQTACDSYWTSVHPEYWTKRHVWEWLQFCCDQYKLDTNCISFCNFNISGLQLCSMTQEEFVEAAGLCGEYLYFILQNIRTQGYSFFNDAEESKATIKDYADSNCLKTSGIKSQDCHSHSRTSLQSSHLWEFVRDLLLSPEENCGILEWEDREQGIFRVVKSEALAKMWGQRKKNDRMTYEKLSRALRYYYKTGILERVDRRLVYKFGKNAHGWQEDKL
In short, it runs like this:
as §1

The target in experiment [18] is T13, ETV3 (Homo sapiens, UniProt P41162-2 1-143).
T13 sequence: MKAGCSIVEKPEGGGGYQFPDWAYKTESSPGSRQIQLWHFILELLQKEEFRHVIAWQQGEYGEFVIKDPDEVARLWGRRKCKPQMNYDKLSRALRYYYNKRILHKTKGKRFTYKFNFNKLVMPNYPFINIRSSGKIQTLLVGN
The method, boiled down: as §1

The target in experiment [19] is ETV6 (Homo sapiens, UniProt P41212 1-452). In short, it runs like this:
as §1

ELF1, sequence (P32519 whole entry): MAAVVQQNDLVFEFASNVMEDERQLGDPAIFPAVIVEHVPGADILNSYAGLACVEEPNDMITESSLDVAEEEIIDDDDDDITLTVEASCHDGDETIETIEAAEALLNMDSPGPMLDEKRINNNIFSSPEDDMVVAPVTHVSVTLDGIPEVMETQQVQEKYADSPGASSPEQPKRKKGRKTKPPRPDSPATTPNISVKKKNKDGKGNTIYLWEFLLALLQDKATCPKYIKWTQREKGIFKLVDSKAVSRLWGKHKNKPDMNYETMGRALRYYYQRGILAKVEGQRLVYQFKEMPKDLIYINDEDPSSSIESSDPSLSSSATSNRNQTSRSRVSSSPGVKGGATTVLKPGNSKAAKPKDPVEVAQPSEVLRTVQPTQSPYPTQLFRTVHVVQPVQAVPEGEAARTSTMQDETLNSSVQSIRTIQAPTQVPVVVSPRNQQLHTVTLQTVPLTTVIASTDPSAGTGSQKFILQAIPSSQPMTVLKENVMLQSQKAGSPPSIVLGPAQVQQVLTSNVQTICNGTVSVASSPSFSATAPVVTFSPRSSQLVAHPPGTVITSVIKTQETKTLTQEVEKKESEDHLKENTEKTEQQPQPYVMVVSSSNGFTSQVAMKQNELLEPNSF
ELF4, sequence (Q99607 whole entry): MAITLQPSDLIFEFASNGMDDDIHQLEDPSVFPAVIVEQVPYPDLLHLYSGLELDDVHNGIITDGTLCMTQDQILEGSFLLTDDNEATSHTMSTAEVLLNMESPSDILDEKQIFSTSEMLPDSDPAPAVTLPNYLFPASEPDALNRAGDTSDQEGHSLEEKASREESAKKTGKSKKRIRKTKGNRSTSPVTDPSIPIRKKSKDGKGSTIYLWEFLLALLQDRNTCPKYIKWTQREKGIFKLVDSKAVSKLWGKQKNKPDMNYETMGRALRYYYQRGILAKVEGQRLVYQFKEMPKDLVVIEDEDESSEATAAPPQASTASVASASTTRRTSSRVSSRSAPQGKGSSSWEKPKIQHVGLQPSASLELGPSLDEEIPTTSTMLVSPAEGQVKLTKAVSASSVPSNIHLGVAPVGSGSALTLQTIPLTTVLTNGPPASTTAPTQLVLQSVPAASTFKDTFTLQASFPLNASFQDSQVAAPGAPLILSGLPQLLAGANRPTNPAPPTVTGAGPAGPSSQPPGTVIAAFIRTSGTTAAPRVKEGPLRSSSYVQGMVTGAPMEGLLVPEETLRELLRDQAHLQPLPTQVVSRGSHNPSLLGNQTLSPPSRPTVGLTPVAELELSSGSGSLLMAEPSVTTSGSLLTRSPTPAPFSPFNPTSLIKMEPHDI
SPIB, sequence (Q01892 whole entry): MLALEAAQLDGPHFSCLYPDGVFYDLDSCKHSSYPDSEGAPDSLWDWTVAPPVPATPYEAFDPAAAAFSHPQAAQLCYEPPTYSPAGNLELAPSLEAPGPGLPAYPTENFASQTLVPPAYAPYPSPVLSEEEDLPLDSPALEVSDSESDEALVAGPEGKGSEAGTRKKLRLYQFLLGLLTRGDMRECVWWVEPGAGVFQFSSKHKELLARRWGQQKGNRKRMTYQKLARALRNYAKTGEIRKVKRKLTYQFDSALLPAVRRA
ETV5, sequence (P41161 whole entry): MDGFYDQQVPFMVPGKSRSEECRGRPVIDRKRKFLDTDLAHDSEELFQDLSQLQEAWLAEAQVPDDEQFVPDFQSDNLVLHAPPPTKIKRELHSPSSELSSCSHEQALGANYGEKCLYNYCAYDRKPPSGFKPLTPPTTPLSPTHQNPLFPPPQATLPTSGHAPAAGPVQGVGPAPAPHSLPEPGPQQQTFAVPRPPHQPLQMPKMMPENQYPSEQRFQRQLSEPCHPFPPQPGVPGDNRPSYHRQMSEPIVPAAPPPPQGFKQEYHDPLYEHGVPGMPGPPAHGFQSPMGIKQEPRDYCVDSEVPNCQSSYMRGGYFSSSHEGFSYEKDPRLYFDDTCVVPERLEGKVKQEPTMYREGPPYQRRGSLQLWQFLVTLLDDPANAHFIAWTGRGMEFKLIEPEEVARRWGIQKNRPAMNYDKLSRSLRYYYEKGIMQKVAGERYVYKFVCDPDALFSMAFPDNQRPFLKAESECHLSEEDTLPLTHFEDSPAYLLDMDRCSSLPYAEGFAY
ETV6, sequence (P41212 whole entry): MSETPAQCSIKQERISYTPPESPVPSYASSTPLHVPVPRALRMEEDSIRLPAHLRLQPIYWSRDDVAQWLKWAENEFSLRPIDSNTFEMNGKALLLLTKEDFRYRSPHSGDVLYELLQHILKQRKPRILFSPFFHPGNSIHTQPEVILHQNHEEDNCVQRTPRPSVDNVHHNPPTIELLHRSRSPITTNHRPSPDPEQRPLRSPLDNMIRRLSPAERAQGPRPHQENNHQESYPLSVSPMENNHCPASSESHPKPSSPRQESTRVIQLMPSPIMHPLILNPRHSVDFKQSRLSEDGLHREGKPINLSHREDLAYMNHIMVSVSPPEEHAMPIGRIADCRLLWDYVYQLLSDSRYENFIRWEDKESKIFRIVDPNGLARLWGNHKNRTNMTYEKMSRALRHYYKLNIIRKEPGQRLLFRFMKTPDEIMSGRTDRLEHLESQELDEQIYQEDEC

As for TGCCAA, the binding signal was 1.07 fold enrichment (6-mer frequency, TF over GST control) in experiment [1]; 1.11 fold enrichment (6-mer frequency, TF over GST control) in experiment [2]; 1.06 fold enrichment (6-mer frequency, TF over GST control) in experiment [3]; 1.06 fold enrichment (6-mer frequency, TF over GST control) in experiment [4]; 1.18 fold enrichment (6-mer frequency, TF over GST control) in experiment [5]; 1.09 fold enrichment (6-mer frequency, TF over GST control) in [6]. Also, the binding signal in experiment [7] is 1.12 fold enrichment (6-mer frequency, TF over GST control); in [8], 1.11 fold enrichment (6-mer frequency, TF over GST control); in experiment [9], 1.05 fold enrichment (6-mer frequency, TF over GST control); in [10], 1.12 fold enrichment (6-mer frequency, TF over GST control); in experiment [11], 1.08 fold enrichment (6-mer frequency, TF over GST control); in experiment [12] it was 1.08 fold enrichment (6-mer frequency, TF over GST control). The binding signal in [13] is 1.12 fold enrichment (6-mer frequency, TF over GST control); in [14], 1.15 fold enrichment (6-mer frequency, TF over GST control); in experiment [15], 1.21 fold enrichment (6-mer frequency, TF over GST control); in experiment [16] it was 1.12 fold enrichment (6-mer frequency, TF over GST control); in [17], 1.1 fold enrichment (6-mer frequency, TF over GST control); in experiment [18], 1.13 fold enrichment (6-mer frequency, TF over GST control). Moreover, the binding signal in [19] was 1.08 fold enrichment (6-mer frequency, TF over GST control).
